# Test results reported in ChEMBL document CHEMBL1961873, “Compounds: GSK PKIS; Assays: Nanosyn kinase panel” (2012).
# How the values were obtained:
# [1] = molecular target: Calcium/calmodulin-dependent protein kinase type II subunit alpha (Homo sapiens) (UniProt Q9UQM7); conditions: at 1 µM;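 note: reported value is a mean percent inhibition of CAMK2A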
# [2] = molecular target: Calcium/calmodulin-dependent protein kinase type II subunit delta (Homo sapiens) (UniProt Q13557); conditions: at 0.1 µM
# [3] = molecular target: Calcium/calmodulin-dependent protein kinase type II subunit delta (Homo sapiens) (UniProt Q13557); conditions: at 1 µM
# [4] = molecular target: T1, Calcium/calmodulin-dependent protein kinase type IV (Homo sapiens) (UniProt Q16566); conditions: at 0.1 µM
# T1 sequence (whole entry): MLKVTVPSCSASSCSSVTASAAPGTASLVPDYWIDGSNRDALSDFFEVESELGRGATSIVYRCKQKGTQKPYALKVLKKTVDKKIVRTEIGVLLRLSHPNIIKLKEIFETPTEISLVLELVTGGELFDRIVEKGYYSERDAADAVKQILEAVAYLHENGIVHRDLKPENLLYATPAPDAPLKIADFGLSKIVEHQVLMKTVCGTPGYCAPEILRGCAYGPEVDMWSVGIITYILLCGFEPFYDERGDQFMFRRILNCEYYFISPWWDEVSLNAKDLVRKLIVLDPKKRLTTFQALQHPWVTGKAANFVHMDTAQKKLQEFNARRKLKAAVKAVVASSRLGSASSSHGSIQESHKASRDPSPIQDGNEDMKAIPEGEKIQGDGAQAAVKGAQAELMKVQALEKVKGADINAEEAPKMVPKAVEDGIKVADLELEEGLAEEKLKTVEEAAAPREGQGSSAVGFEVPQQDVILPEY
# [5] = molecular target: T1, Calcium/calmodulin-dependent protein kinase type IV (Homo sapiens); conditions: at 1 µM
# [6] = molecular target: T2, Serine/threonine-protein kinase Chk1 (Homo sapiens) (UniProt O14757); conditions: at 0.1 µM
# T2 sequence (whole entry): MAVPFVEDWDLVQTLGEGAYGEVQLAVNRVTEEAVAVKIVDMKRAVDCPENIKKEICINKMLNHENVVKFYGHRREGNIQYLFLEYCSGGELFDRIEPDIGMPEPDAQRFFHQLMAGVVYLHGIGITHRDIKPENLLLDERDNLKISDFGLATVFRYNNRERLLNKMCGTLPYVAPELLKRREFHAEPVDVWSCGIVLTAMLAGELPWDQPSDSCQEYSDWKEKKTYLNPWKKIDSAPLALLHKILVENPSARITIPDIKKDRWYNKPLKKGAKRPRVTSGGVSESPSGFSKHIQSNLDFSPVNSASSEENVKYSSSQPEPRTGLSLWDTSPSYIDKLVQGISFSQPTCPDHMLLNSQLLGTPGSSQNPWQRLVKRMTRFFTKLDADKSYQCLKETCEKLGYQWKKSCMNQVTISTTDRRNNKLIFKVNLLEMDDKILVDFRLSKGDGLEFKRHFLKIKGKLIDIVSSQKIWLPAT
# [7] = molecular target: T2, Serine/threonine-protein kinase Chk1 (Homo sapiens); conditions: at 1 µM
# [8] = molecular target: Serine/threonine-protein kinase Chk2 (Homo sapiens) (UniProt O96017); conditions: at 0.1 µM
# [9] = molecular target: Serine/threonine-protein kinase Chk2 (Homo sapiens) (UniProt O96017); conditions: at 1 µM
# [10] = molecular target: Death-associated protein kinase 1 (Homo sapiens) (UniProt P53355); conditions: at 0.1 µM
# [11] = molecular target: Death-associated protein kinase 1 (Homo sapiens) (UniProt P53355); conditions: at 1 µM
# [12] = molecular target: T3, Serine/threonine-protein kinase DCLK2 (Homo sapiens) (UniProt Q8N568); conditions: at 0.1 µM
# T3 sequence (whole entry): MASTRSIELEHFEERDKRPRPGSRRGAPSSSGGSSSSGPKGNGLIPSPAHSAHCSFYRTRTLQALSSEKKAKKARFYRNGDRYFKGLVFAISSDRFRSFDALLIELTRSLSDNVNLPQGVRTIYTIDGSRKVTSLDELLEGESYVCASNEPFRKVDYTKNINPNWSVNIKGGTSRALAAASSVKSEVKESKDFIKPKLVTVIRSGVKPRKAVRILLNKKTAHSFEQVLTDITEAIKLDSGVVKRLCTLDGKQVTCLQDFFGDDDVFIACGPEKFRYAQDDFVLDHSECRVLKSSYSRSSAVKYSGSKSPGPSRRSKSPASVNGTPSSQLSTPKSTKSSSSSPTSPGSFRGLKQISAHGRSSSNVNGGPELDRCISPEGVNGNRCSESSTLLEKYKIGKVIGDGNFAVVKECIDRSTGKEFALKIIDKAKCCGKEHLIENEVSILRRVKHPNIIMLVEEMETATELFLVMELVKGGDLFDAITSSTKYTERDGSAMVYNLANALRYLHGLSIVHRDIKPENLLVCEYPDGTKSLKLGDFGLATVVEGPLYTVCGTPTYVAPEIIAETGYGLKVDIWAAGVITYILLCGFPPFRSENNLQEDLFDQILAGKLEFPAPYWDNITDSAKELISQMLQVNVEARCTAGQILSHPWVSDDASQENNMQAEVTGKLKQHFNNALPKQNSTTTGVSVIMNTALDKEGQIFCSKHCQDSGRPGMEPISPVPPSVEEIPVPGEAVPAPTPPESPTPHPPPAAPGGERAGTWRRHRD
# [13] = molecular target: T3, Serine/threonine-protein kinase DCLK2 (Homo sapiens); conditions: at 1 µM
# [14] = molecular target: MAP kinase-activated protein kinase 2 (Homo sapiens) (UniProt P49137); conditions: at 0.1 µM
# [15] = molecular target: MAP kinase-activated protein kinase 2 (Homo sapiens) (UniProt P49137); conditions: at 1 µM
# [16] = molecular target: MAP kinase-activated protein kinase 3 (Homo sapiens) (UniProt Q16644); conditions: at 0.1 µM
# [17] = molecular target: MAP kinase-activated protein kinase 3 (Homo sapiens) (UniProt Q16644); conditions: at 1 µM
# [18] = molecular target: Serine/threonine-protein kinase MARK1 (Homo sapiens) (UniProt Q9P0L2); conditions: at 0.1 µM
# [19] = molecular target: Serine/threonine-protein kinase MARK1 (Homo sapiens) (UniProt Q9P0L2); conditions: at 1 µM
# [20] = molecular target: MAP/microtubule affinity-regulating kinase 3 (Homo sapiens) (UniProt P27448); conditions: at 0.1 µM;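 note: mean percent inhibition of MARK3 kinase activity, measured within the GSK PKIS screening panel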
# Sequence of MAP/microtubule affinity-regulating kinase 3 (Homo sapiens) (P27448 whole entry, looked up): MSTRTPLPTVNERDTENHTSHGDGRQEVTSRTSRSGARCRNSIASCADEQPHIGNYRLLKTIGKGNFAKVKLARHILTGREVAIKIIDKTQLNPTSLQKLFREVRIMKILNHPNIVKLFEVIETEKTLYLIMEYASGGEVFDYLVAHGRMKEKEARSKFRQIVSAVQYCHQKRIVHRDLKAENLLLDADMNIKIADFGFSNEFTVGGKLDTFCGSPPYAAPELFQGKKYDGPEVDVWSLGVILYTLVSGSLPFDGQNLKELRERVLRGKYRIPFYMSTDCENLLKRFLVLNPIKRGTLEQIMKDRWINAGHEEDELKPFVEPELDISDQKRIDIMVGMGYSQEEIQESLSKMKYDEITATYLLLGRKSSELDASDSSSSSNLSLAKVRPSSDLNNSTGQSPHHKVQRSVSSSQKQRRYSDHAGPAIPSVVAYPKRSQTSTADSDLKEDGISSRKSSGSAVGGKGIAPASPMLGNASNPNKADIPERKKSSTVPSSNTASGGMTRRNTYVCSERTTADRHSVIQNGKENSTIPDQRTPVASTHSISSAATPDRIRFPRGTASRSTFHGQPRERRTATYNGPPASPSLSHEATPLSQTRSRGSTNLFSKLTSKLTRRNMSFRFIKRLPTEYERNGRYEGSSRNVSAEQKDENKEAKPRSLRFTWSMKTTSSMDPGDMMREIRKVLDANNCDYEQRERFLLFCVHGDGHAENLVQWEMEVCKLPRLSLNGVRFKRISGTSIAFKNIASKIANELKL
# Sequence of MAP kinase-activated protein kinase 2 (Homo sapiens) (P49137 whole entry, looked up): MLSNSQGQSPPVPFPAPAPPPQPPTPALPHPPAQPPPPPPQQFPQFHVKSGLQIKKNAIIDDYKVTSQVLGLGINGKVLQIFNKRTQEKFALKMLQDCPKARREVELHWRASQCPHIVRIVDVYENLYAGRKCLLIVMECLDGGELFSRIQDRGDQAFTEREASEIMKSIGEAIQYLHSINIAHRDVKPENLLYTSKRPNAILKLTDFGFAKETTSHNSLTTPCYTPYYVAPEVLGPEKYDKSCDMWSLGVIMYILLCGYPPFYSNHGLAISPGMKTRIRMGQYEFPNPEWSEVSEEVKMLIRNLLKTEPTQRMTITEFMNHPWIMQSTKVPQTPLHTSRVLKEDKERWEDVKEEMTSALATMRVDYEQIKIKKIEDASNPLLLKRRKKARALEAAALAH
# Sequence of Calcium/calmodulin-dependent protein kinase type II subunit alpha (Homo sapiens) (Q9UQM7 whole entry): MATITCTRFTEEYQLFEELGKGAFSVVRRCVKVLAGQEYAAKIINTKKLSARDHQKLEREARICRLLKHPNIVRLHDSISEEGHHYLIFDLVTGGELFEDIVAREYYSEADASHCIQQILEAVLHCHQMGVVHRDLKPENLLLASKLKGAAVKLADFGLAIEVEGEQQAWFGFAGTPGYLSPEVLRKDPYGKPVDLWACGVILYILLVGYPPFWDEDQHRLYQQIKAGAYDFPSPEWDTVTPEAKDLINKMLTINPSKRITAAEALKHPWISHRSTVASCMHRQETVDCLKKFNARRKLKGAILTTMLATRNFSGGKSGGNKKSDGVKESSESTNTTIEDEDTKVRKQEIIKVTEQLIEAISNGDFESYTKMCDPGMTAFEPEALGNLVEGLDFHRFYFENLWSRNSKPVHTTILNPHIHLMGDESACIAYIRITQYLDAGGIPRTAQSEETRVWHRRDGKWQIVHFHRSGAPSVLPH
# Sequence of Serine/threonine-protein kinase MARK1 (Homo sapiens) (Q9P0L2 whole entry, looked up): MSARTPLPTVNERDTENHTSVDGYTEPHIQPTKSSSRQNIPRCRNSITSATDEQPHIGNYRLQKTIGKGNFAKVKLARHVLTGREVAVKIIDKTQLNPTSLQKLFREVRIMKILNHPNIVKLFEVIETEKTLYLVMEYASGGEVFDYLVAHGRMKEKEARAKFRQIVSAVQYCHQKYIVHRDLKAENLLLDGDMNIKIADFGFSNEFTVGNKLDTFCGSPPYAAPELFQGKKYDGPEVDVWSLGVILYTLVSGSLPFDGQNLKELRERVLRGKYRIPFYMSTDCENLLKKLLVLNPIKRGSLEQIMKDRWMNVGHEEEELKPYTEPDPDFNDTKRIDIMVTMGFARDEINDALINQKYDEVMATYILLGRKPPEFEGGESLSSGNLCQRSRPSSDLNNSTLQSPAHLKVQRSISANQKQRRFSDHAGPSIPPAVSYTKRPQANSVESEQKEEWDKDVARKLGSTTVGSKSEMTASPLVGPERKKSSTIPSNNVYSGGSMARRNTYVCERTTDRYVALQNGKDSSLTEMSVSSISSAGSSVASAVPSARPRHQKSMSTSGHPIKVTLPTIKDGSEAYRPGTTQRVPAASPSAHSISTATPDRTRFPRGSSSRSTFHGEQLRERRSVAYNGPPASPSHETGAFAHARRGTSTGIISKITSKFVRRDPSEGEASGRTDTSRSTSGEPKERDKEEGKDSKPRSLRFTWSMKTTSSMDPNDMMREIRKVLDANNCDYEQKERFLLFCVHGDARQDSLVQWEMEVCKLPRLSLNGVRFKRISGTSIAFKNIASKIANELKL
# Sequence of Calcium/calmodulin-dependent protein kinase type II subunit delta (Homo sapiens) (Q13557 whole entry): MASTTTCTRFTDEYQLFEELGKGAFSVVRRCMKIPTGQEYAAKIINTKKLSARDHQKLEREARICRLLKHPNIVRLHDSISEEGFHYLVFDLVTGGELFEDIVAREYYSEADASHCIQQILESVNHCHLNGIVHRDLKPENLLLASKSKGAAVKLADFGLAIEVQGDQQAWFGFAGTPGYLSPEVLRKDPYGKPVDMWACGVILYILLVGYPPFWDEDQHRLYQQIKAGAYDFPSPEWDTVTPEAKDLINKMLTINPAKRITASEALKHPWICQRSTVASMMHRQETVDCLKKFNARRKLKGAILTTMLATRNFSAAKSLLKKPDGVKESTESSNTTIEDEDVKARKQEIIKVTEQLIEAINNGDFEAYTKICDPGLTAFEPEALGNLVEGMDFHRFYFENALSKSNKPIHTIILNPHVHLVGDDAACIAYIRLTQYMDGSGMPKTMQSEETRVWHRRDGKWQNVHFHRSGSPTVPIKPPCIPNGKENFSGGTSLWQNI
# Sequence of MAP kinase-activated protein kinase 3 (Homo sapiens) (Q16644 whole entry, looked up): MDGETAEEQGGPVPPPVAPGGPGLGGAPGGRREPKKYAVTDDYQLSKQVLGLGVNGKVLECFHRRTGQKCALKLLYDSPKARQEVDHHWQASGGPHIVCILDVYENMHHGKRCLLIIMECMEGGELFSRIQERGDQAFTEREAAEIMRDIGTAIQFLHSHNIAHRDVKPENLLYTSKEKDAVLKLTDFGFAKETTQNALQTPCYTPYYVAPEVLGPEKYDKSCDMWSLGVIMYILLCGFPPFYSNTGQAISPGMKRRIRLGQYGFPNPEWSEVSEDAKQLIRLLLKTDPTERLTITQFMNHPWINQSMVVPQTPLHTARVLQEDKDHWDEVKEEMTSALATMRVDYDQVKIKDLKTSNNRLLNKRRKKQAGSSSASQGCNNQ
# Sequence of Serine/threonine-protein kinase Chk2 (Homo sapiens) (O96017 whole entry): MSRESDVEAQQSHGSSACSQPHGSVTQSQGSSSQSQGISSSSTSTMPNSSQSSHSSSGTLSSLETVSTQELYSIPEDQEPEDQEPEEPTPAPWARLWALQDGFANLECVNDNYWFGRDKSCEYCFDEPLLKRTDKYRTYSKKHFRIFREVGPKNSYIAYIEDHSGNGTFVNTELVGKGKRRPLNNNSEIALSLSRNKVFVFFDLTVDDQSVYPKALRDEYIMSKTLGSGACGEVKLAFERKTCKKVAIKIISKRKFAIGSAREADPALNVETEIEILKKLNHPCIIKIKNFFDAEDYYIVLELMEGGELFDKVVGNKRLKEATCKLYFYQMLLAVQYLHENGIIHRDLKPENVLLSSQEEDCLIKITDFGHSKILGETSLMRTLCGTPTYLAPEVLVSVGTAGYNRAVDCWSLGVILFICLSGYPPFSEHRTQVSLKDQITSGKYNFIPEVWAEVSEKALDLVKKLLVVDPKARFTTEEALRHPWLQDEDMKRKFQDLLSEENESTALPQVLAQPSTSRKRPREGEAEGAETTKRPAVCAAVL
SMILES,inhibition [1] [%],inhibition [2] [%],inhibition [3] [%],inhibition [4] [%],inhibition [5] [%],inhibition [6] [%],inhibition [7] [%],inhibition [8] [%],inhibition [9] [%],inhibition [10] [%],inhibition [11] [%],inhibition [12] [%],inhibition [13] [%],inhibition [14] [%],inhibition [15] [%],inhibition [16] [%],inhibition [17] [%],inhibition [18] [%],inhibition [19] [%],inhibition [20] [%]
CNC(=O)c1ncccc1Nc1nc(Nc2cc3c(cc2OC)CCCN3C(=O)CN(C)C)nc2[nH]ccc12,5.55,4.46,8.21,0.87,5.93,3.13,4.54,3.89,11.9,4.3,7.57,1.66,3.04,2.23,1.51,3.6,2.72,4.87,6.32,5.9
NC(=O)c1ccc2c(-c3ccnc(NCCCO)n3)c(-c3ccc(F)cc3)nn2c1,3.63,4.46,3.95,0.65,0.03,8.23,7.94,10.1,10.6,11.7,15.1,1.81,1.24,5.03,5.02,39.7,43.4,4.33,4.69,4.33
Cc1cc(O)cc(C)c1/C=C/c1cncc(C(N)=O)c1,2.76,2.47,6.44,0.89,1.57,2.8,0.66,0.67,4,1.68,1.91,1.42,3.35,1.06,0.98,1.57,1.76,2.85,3.03,3.52
N#Cc1ccc2c(-c3ccnc(NC4CC4)n3)c(-c3ccc(F)cc3)nn2c1,-1.71,0.13,-1.01,0.17,-2.53,-1.96,-0.86,-0.32,0.27,1.33,0.06,-0.01,1.17,0.5,-0.23,32.7,35.1,0.42,1.08,2.94
